In all, about 310,000 compounds went through this assay and about 14,000 (4.5%) showed an effect of 50% or more. Effects have a minus sign here. Many of the other results were omitted from the sample, so strong results are more common in it than they were.
Each compound was assayed against human ether-à-go-go-related gene (hERG) potassium channel (human, UniProt Q12809) (assay: primary screen, population patch clamp on CHO cells stably expressing hERG; higher = less effect of the substance).
Sequence of human ether-à-go-go-related gene (hERG) potassium channel (Q12809 whole entry, looked up): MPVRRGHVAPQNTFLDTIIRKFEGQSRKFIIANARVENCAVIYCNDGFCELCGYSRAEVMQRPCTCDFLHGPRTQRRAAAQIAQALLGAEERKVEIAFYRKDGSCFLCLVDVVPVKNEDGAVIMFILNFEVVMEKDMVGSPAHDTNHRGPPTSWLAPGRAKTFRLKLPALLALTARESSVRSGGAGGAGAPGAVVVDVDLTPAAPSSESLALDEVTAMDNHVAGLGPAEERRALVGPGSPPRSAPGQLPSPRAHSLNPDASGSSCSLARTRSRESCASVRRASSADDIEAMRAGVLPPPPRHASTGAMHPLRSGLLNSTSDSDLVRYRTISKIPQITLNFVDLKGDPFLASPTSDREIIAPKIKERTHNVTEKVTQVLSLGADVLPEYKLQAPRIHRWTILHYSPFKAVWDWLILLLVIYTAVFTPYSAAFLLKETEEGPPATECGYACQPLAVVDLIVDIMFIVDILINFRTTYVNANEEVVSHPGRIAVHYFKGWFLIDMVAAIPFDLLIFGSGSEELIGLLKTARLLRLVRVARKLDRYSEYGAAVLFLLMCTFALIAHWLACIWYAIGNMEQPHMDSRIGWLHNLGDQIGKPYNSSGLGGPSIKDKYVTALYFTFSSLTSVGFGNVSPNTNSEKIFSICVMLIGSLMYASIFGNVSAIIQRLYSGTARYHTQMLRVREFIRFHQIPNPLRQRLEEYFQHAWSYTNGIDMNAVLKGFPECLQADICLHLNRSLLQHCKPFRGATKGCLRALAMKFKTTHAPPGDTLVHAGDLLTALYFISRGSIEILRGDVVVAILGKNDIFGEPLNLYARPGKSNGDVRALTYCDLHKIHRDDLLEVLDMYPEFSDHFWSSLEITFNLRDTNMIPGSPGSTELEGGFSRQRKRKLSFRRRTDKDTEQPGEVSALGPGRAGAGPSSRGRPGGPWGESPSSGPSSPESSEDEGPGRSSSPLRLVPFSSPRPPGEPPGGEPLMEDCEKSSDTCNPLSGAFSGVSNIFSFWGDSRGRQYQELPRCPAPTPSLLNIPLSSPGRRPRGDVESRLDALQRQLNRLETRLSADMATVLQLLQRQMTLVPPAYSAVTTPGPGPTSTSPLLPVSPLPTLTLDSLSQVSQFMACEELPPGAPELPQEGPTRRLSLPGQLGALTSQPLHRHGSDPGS
With O=C(CCCn1c(=O)c2sccc2n(CC(=O)NCc2ccco2)c1=O)NCc1ccco1 the “hERG current change (%, negative = inhibition) at 10uM” value was -6.69%.
In the case of CCc1cc2ccc(OC)cc2nc1SCC(=O)N1CCN(C(=O)c2ccco2)CC1, the “hERG current change (%, negative = inhibition) at 10uM” value is reported as -49.1%.
With O=C(c1ccc(S(=O)(=O)N2CCCC2)cc1)N1CCN(Cc2ccc3c(c2)OCO3)CC1 the “hERG current change (%, negative = inhibition) at 10uM” value was -28%.
In the case of Cc1ccc2c(CC(=O)OC3CCOC3=O)coc2c1 (stereo not drawn), the “hERG current change (%, negative = inhibition) at 10uM” value is reported as 3.85%.
In the case of O=C(CN1CCN(S(=O)(=O)c2ccc(Cl)cc2)CC1)Nc1ccc(F)cc1F, the “hERG current change (%, negative = inhibition) at 10uM” value is reported as -78.3%.
For CCCOc1ccc(/C(O)=C2/C(=O)C(=O)N(CCCOC)C2c2ccncc2)cc1 (stereo not drawn), the “hERG current change (%, negative = inhibition) at 10uM” value was -53.1%.
For CC(C)(C)N1CC(C(=O)Nc2ccc(C#N)cc2)CC1=O (stereo not drawn), the “hERG current change (%, negative = inhibition) at 10uM” value was 11.6%.
With Cc1nc2ccc(NC(=O)c3ccc(Cl)c(S(=O)(=O)N(C)c4ccccc4)c3)cc2s1 the “hERG current change (%, negative = inhibition) at 10uM” value was 10.3%.
With CCC1CCc2c(sc(NC(=O)C3c4ccccc4Oc4ccccc43)c2C(N)=O)C1 (stereo not drawn) the “hERG current change (%, negative = inhibition) at 10uM” value was 2.02%.
COc1ccc(/C=N/NC(=O)c2nn(C)cc2Br)cc1CSCc1ccco1 was tested, and the “hERG current change (%, negative = inhibition) at 10uM” value was -50.6%.
O=c1oc2ccccc2c(O)c1C=Nc1cccnc1 was tested, and the “hERG current change (%, negative = inhibition) at 10uM” value was 12.2%.
For O=C1C=C(c2cccc(Cl)c2)C[C@@H](c2ccc(Cl)cc2)C1, the “hERG current change (%, negative = inhibition) at 10uM” value was 24.4%.
CCOC(=O)N1CCN(C(=O)c2csc3c2CCCCC3)CC1 was tested, and the “hERG current change (%, negative = inhibition) at 10uM” value was 8.08%.
For CCN(CC)Cc1c(O)ccc2c(=O)c(-c3ccc(Cl)cc3)coc12, the “hERG current change (%, negative = inhibition) at 10uM” value was -58.4%.
For C=CCC1(CC=C)CCCN1C(=O)C1CCC(=O)N(CCc2ccc(OC)cc2)C1 (stereo not drawn), the “hERG current change (%, negative = inhibition) at 10uM” value was -18.6%.
COc1ccc2oc(C(=O)NCCC(C)C)c(C)c2c1 was tested, and the “hERG current change (%, negative = inhibition) at 10uM” value was -0.78%.
In the case of COc1ccc(C(=O)N2CCC(C(=O)Nc3ccc4c(c3)OCCO4)CC2)cc1, the “hERG current change (%, negative = inhibition) at 10uM” value is reported as -44.2%.
CC(=O)c1ccc(NC(=O)C(C)Sc2nnc(C3CCCCC3)o2)cc1 (stereo not drawn) was tested, and the “hERG current change (%, negative = inhibition) at 10uM” value was -4.84%.
Cc1cccc(NC(=O)CSc2nnc(-c3ccco3)c(-c3ccco3)n2)c1C was tested, and the “hERG current change (%, negative = inhibition) at 10uM” value was -66.4%.
In the case of O=C(COC(=O)CSc1ccc([N+](=O)[O-])cc1)NCCCc1ccccc1, the “hERG current change (%, negative = inhibition) at 10uM” value is reported as 4.5%.
For CCN1CCN(c2ccc(S(=O)(=O)N3CCCCC3)cc2NC(=O)c2sccc2C)CC1, the “hERG current change (%, negative = inhibition) at 10uM” value was -71.4%.
For Cc1cc(C)c2nc(C)cc(Nc3ccc(C(=O)N4CCOCC4)cc3)c2c1, the “hERG current change (%, negative = inhibition) at 10uM” value was -43.8%.
O=S1(=O)[C@H]2C[C@@H]3C=C[C@@]2(CN1Cc1ccc(F)cc1)O3 was tested, and the “hERG current change (%, negative = inhibition) at 10uM” value was -25.2%.
With COc1ccc(-c2cn(CCC(=O)NCc3ccc(C)cc3)c(-c3ccncc3)n2)cc1 the “hERG current change (%, negative = inhibition) at 10uM” value was -21.3%.
In the case of C/C(=N\NC(=O)CN1CCN(S(=O)(=O)c2ccc(C)cc2)CC1)c1cccnc1, the “hERG current change (%, negative = inhibition) at 10uM” value is reported as -46.9%.
With Cc1ccc(C2C(N)C(=O)N2c2ccc(C)cc2)cc1 (stereo not drawn) the “hERG current change (%, negative = inhibition) at 10uM” value was -5.54%.
CCC(=O)N1CCN(c2ccc(Cl)cc2NC(=S)NC(=O)c2ccco2)CC1 was tested, and the “hERG current change (%, negative = inhibition) at 10uM” value was -0.88%.
Cc1cc(Cl)ccc1OCC(=O)NCc1ccncc1 was tested, and the “hERG current change (%, negative = inhibition) at 10uM” value was -8.3%.
CC(C)N1CCN(Cc2cccc3nonc23)CC1CCO (stereo not drawn) was tested, and the “hERG current change (%, negative = inhibition) at 10uM” value was 1.05%.
In the case of O=C(COc1ccccc1)N1CCc2ccccc2C1, the “hERG current change (%, negative = inhibition) at 10uM” value is reported as 10%.
CCc1ccc(CNC(=O)C2CCN(c3nnc(C)c4c(C)n(-c5ccc(C)cc5)nc34)CC2)cc1 was tested, and the “hERG current change (%, negative = inhibition) at 10uM” value was -1.17%.
For Cc1ccc(NC2CCCN(C(=O)c3ccoc3C)C2)cc1C (stereo not drawn), the “hERG current change (%, negative = inhibition) at 10uM” value was -1.68%.
With CN(C)S(=O)(=O)c1cccc(NC(=S)NC2CCCCC2)c1 the “hERG current change (%, negative = inhibition) at 10uM” value was 6.69%.
In the case of COc1ccc(CN2CCN(S(=O)(=O)c3ccccc3)CC2)c(OC)c1OC, the “hERG current change (%, negative = inhibition) at 10uM” value is reported as 3.14%.
With CN1C(C(=O)NCc2cccc(C(F)(F)F)c2)CC2Cn3c(nc4cc5ccccc5cc43)C21 (stereo not drawn) the “hERG current change (%, negative = inhibition) at 10uM” value was -63.1%.
For Cc1ccc(OCC(=O)NN2C(=O)c3ccccc3C2=O)c(C)c1, the “hERG current change (%, negative = inhibition) at 10uM” value was 6.34%.
Cc1ccc(C)c(S(=O)(=O)N2CCN(C(=O)CCNC(=O)c3ccc(Br)cc3)CC2)c1 was tested, and the “hERG current change (%, negative = inhibition) at 10uM” value was -33.4%.
With O=C(NCc1ccccn1)c1ccc(=O)oc1 the “hERG current change (%, negative = inhibition) at 10uM” value was 1.42%.
With O=C(CCS(=O)(=O)c1ccc2c(c1)NC(=O)CS2)NCCc1ccccc1 the “hERG current change (%, negative = inhibition) at 10uM” value was 8.31%.
For COc1ccc(-c2ccc(=O)n(Cc3ccc([N+](=O)[O-])cc3)n2)cc1, the “hERG current change (%, negative = inhibition) at 10uM” value was -75%.
With COc1ccc(C(=O)OCc2c(C)noc2C)cc1 the “hERG current change (%, negative = inhibition) at 10uM” value was 12.9%.
With O=C(c1cccc(Br)c1)N1CCN(C2=NS(=O)(=O)c3ccccc32)CC1 the “hERG current change (%, negative = inhibition) at 10uM” value was -65.8%.
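Further: peak tail current of the secondary pulse compared with the same well before compound.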
